Screening results deposited in PubChem by National Center for Advancing Translational Sciences (NCATS).
KB-3-1 tox = kills parental KB-3-1 adenocarcinoma cells; KB-3-1 viability, CellTiter-Glo ATP luminescence, 72 h; Potency, µM (highest dose often 46.1 µM), most hits filed as cytotoxic; actives 1.4% (n = 400,000); note: nearly all actives have a fitted effect of over 60% in size
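KB-3-1 cells, DMEM (no phenol red) + 10% FBS; compound by pin transfer, 72 h, 37 °C. Readout: CellTiter-Glo luminescence after 10 min. Data normalized, curve-fitted.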
SW480 rerep = DNA re-replication induction in SW480 cells | SW480 DNA re-replication, Hoechst DNA content imaging, 48 h | Potency, µM (highest dose often 46.1 µM), hits mostly activators | actives 1.8% (n = 340,000); note: nearly all actives have a fitted effect of over 55% in size
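Quantitative HTS format with DMSO vehicle controls; 48 hr drug incubation at 37 C, then 40 min Hoechst staining and scanning imager measurement at 405 nm excitation.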
RORg inh = inhibitors of mouse ROR gamma transcriptional activity; Drosophila S2 Gal4-RORgamma UAS-luciferase reporter, 20 h; AID 2551; Potency, µM (titrated, usually from 53.6 µM), most hits filed as inhibitors; P51450; actives 5.4% (n = 310,000); note: nearly all actives have a fitted effect of over 60% in size
Target sequence (P51450 whole entry, looked up, the tested form may be a part): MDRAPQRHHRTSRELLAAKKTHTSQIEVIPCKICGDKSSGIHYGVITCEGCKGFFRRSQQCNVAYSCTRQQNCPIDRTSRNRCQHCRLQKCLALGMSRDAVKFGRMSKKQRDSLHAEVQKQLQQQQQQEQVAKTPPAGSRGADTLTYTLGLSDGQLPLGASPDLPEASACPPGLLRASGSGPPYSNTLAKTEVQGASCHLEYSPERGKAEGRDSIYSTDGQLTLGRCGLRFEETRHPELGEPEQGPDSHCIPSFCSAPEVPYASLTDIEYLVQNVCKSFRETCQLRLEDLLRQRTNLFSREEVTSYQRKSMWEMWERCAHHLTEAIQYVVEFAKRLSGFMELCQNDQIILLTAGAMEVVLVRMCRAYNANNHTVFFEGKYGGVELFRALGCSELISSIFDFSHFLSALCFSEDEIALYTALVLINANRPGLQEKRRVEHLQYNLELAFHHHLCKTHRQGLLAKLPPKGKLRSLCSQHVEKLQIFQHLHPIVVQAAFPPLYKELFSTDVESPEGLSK
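Luminescence from a UAS-regulated Photinus luciferase reporter in stably transfected Drosophila Schneider cells is measured; decreased signal marks ROR gamma inhibition. Fusion expression is induced by 700 uM copper sulfate for 20 hr.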
KB-V1 cytotox = KB-V1 MDR subline cytotoxicity. KB-V1 MDR cells viability, CellTiter-Glo, 72 h. Potency, µM (titrated, usually from 46.1 µM), hits mostly cytotoxic. actives 3.4% (n = 400,000). AID 1347076; note: nearly all actives have a fitted effect of over 60% in size
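KB-V1, DMEM (no phenol red) + 10% FBS; cpd pin-transferred, titration series; 72 h, 37 degrees C; CellTiter-Glo, luminescence. Data normalized, curve-fit.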
MCF10A rereplic = inducers of DNA re-replication in MCF 10A breast cells. AID 624296. Potency, µM (doses to about 46.1 µM), actives largely listed as activators. actives 2.9% (n = 350,000). MCF 10A DNA re-replication, Hoechst nuclear intensity, 48 h; note: nearly all actives have a fitted effect of over 50% in size
VP16 counter = inhibits Gal4-VP16 luciferase reporter, ROR gamma counter-screen. Drosophila S2 Gal4-VP16 UAS-luciferase, luminescence, 20 h. Potency, µM (top dose mostly 53.6 µM), actives largely listed as inhibitors. actives 3.5% (n = 310,000);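 note: Gal4-VP16 expression switched on by copper sulfate through the metallothionein promoter; nearly all actives have a fitted effect of over 50% in size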
Hits are given with their value; i = inactive; ? = inconclusive; nt = no result given; [ ] = another dose, or the depositor's remark. In the library only some 10% were active in any assay of this set; here they are far more common. Calls come from the whole dose curve; as a rule, active = well fitted curve in the direction sought with a large enough effect; inconclusive = small, poorly fitted or top-dose-only effect, or another doubt; inactive = no such curve, though single readings can be large; an effect the other way counts as inactive or inconclusive.

SMILES	KB-3-1 tox	SW480 rerep	RORg inh	KB-V1 cytotox	MCF10A rereplic	VP16 counter
COc1ccc(NC(=O)c2sc(=O)n(Cc3ccccc3C#N)c2C)cc1OC	?	nt	nt	5.8µM	nt	nt
COc1ccc2oc(-c3cccc(NC(=O)c4cc([N+](=O)[O-])ccc4N4CCOCC4)c3)nc2c1	i	nt	nt	i	nt	nt
COC(=O)c1ccc(Cn2c(C)c(C(=O)NCc3cccs3)sc2=O)o1	i	nt	nt	i	nt	nt
O=c1[nH][nH]c2c1[C@H](C1CCCC1)O[C@H](CCc1ccccc1)C2	i	nt	nt	i	nt	nt
CCc1c(C)c(C#N)c2[nH]c3ccccc3n2c1=S	?	i	i	7.3µM	?	i
CC(C)C(=O)N1CCC1(C)C(=O)Nc1ccc2[nH]ccc2c1 (stereo unspecified)	i	nt	nt	i	nt	nt
CCCC(=O)Nc1cc(-c2nn(C)c(=O)c3ccccc23)ccc1OC	?	i	?	?	i	i
COc1ccc2c(c1)OC(c1ccccc1)(C(F)(F)F)NC2=O (stereo unspecified)	i	i	i	i	i	i
CCNC(=S)NNC(=O)CCn1cc(C)cn1	i	i	6.3µM	i	i	?
Cn1c(SCc2ccc(Cl)cc2)nc(C(F)(F)F)cc1=O	?	i	i	16.4µM	i	i
CC1(C(=O)NC(=S)NNC(=O)c2ccncc2)CCCCC1	?	9.2µM	5µM	?	i	13µM
N#C/C(=C/c1cn(Cc2ccccc2Cl)c2ccccc12)C(=O)Nc1cccc(Cl)c1	i	nt	nt	i	nt	nt
COc1ccc(-c2cn3cccnc3n2)cc1Br	?	i	i	?	i	i
O=[N+]([O-])c1cccc(CN2C(COCc3ccccc3)CCC=CS2(=O)=O)c1 (stereo unspecified)	nt	nt	i	nt	nt	i
Cn1nc(C(F)(F)F)c(-c2ccc(Br)cc2)c1NC(=O)Nc1ccc(F)cc1F	?	i	?	?	21µM	i
CC(=O)/C(N=Nc1ccc(C(=O)O)cc1[N+](=O)[O-])=C(\C)O	i	i	i	?	i	i
CCC(=O)Nc1ccc(-c2cc(-c3ccccc3)nc(-c3ccc(NC(=O)CC)cc3)n2)cc1	i	i	8.91µM	i	?	7.08µM
Cc1ccc(NC(=S)NNC(=O)c2cn(C)nc2C)cc1	i	i[9.22 µM]	11µM	i	i	i
CC(=O)Oc1ccc(C23c4ccccc4C2(OC(C)=O)c2cc(OC(C)=O)ccc23)cc1 (stereo unspecified)	?	18µM	nt	?	5.2µM	nt
Cc1nnc(NC(=O)CSc2nnc3scc(-c4ccc(C)c(C)c4)n23)s1	i	i	i[10 µM]	20.6µM	i	i
Cc1cc(C)cc(NC(=S)NCCSc2ccc(Cl)cc2)c1	i	i	2.82µM	i	20.6µM	5.01µM
O=C(/C=C/c1ccc(F)cc1)Nc1cccc([S+](=O)([O-])Nc2ccccc2F)c1	i	nt	nt	i	nt	nt
CC(C)[C@H]1COC(c2cc(Cl)cc(Cl)c2)=N1	nt	nt	i	nt	nt	i
COC(=O)c1cc(NC(=O)CCc2c(C)nc3c(c(C)nn3C(C)(C)C)c2C)cc(C(=O)OC)c1	i	nt	nt	i	nt	nt
CNC(=S)N/N=C/c1ccco1	i	16µM	2.5µM	i	i	5.6µM
SMILES	KB-3-1 tox	SW480 rerep	RORg inh	KB-V1 cytotox	MCF10A rereplic	VP16 counter
CN(C)/C=N/C(=S)Nc1ccc(Cl)c(Cl)c1	i	i	1.8µM	i	i	3.2µM
CC(=O)Oc1ccccc1Cn1c(C)c(C(=O)N(C)Cc2ccc(F)cc2)sc1=O	?	nt	nt	18µM	nt	nt
COc1ccc(Cc2c(-c3ccc(Cl)cc3)nc3cc(C)c(Br)c(C)n23)c(C)c1	i	nt	nt	?	nt	nt
COc1ccc(NC(=O)CCCNC(=O)Cn2cnc3sc4c(c3c2=O)CCCC4)c(OC)c1	i	i	i	21µM	i	i
N/C(=N\OC(=O)c1cccc(F)c1)c1ccccn1	i	i	?	i	i	?
COc1cc(/C=C/C(=O)c2cccc([N+](=O)[O-])c2)cc(OC)c1OC	?	?	16µM	?	?	?
C/C(=N\NC(=O)c1cccc2ccccc12)c1cccs1	i	i	i	i	i	i
CC(=O)Nc1c(C(=O)Nc2ccccc2F)oc2ccccc12	i	nt	nt	i	nt	nt
CCc1cccc(NC(c2nnc(-c3ccccc3)o2)c2ccc(F)cc2Cl)c1 (stereo unspecified)	i	nt	nt	i	nt	nt
CC(C)c1ccc(C(O)c2nc3ccccc3n2C)cc1 (stereo unspecified)	i	i	i	i	i	i
CCCSc1nsc(NC(=O)C(c2ccccc2)c2ccccc2)n1	26µM	?	i	?	?	i
COc1ncc2nc(-c3cc(F)cc(F)c3)c(=O)n(CCC#N)c2n1	nt	nt	i	nt	nt	i
CC(C)CSC1=NSC2=NC(=O)/C(=C\c3ccccc3)C(=N)N12	i	i	i	i	15µM	i
CN(C)/C=N/C(=S)Nc1ccccc1Cl	i	i	6.3µM	i	i	i[10 µM]
Cc1ccc(-c2cc(=O)c3ccccc3[nH]2)cc1	?	?	i	?	13µM	i
CC1CCN(C2=C(NS(=O)(=O)c3ccc(Cl)cc3)C(=O)c3ccccc3C2=O)CC1	i	i	11µM	i	i	?
O=C(O)c1cc(-c2cccc3ccccc23)nc2ccccc12	i	i	i	i	i	i
OCCNCc1ccc(OCc2ccc(Cl)cc2Cl)cc1	i	4.1µM	13µM	i	?	i[10 µM]
Cc1ccccc1CSCC(=O)c1c(N)n(CC(C)C)c(=O)n(C)c1=O	?	i	i	18.4µM	i	i
COc1ccc(CCNC(=O)C(=O)NCC2OCCN2S(=O)(=O)c2ccc(C)cc2)cc1OC (stereo unspecified)	i	i	i	?	i	10µM
Cc1ccc(-c2csc3ncnc(SCC(=O)Nc4nnc(C)s4)c23)cc1	?	i	i	?	?	i
Fc1ccc(CNc2ncccn2)cc1	i	i	i	i	i	i
Cc1cc(OCc2cc(C(=O)N3CCN(C)C(=O)[C@@H]3C)no2)cc(C)c1Cl	i	i	i	i	?	14µM
CCn1c(C)c(C(C)=O)c(N2CCN(c3cccc(Cl)c3)CC2)nc1=S	i	i	?	i	i	i
Nc1[nH]c(C(=O)c2ccccc2)c(-c2ccncc2)c1C(=O)NC1CC1	i	nt	nt	i	nt	nt
Oc1ccccc1N=Nc1nc(-c2ccccc2)c(-c2ccccc2)[nH]1	i	?	3.98µM	0.92µM	?	3.98µM
Cc1cccc(C)c1NC(=S)N1CCC(c2ccccc2)C1 (stereo unspecified)	i	i	15.8µM	?	i	35.5µM
COc1ccc(CNC(=O)Cc2c(C(=O)O)c(C)cn2C)cc1	i	nt	nt	?	nt	nt
